Measurements reported in PubChem BioAssay (NCATS).
Values joined by “and” are separate entries in the source; they are usually repeats but may differ in a detail not shown here. Identical values can stand only once. Results filed as inconclusive are left out. Active and inactive are the calls of the source. Unless noted, the call rests on the fitted dose curve; in most records, active means well fitted curve in the direction sought with a large enough effect; inconclusive means small, poorly fitted or top-dose-only effect, or another doubt; inactive means no such curve, though single readings can be large; an effect the other way counts as inactive or inconclusive.

What was measured:
[1] = Cell Viability - BJ (AID 421; calls by dose curve;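 further: potency means the concentration at half of the fitted maximal effect; cells exposed to compound for 40 hours at 37 °C before readout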); conditions: BJ fibroblast viability, qHTS
Method in brief: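 Cytotoxicity in human BJ foreskin fibroblasts is scored as loss of cellular ATP after a 40-hour exposure, measured by luciferase luminescence. Controls are DMSO and 100 uM tamoxifen.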

[2] = Cell Viability - Jurkat (AID 426;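 active means dose-dependent loss of cell ATP signal giving a full or clear fitted curve, ranked by lower potency value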; further: potency means the concentration at half of the fitted maximal effect); conditions: qHTS
Method in brief: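 Jurkat (clone E6-1, human T-cell leukemia) cells, 5000/well in complete medium, were exposed to compound for 40 hr at 37 °C. Viability was read as intracellular ATP by CellTiter-Glo luminescence; AC50 came from Hill fits of concentration-response data.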

[3] = Cell Viability - Hek293 (AID 427;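 active means compounds whose dose-response curve shows a full or clear partial loss of cell viability, called from curve shape rather than a numeric limit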;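 further: potency means the concentration at half of the fitted maximal effect; cells exposed to compound for 40 hours at 37 °C before reading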); conditions: qHTS
Method in brief: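 qHTS, human embryonic kidney (adenovirus-transformed) cells; 40 hr cpd, 37 °C; CellTiter-Glo ATP luminescence. Norm: DMSO = 0, 100 uM tamoxifen = 100% inhibition. Hill-fit AC50.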

[4] = Cell Viability - HepG2 (AID 433; calls by dose curve;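 further: potency means the concentration at half of the fitted maximal effect; potency for ATP loss meaning cytotoxicity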); conditions: qHTS
Method in brief: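 In this qHTS format, a 40 h, 37 °C compound incubation of HepG2 cells in complete medium precedes a 20 min CellTiter-Glo step at room temperature. Tamoxifen and doxorubicin serve as positive controls; Hill-equation fits yield AC50.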

[5] = Cell Viability - SK-N-SH (AID 435; calls by dose curve;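 further: potency means the concentration at half of the fitted maximal effect; compound exposure lasted 40 h at 37 °C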); conditions: SK-N-SH neuroblastoma cell viability qHTS
Method in brief: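 Human neuroblastoma line, 40 h exposure at 37 °C, ATP quantified via luciferase luminescence; DMSO and 100 uM tamoxifen define 0 and 100% inhibition for AC50 fitting.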

[6] = Cell Viability - Renal Proximal Tubule (AID 545); conditions: renal proximal tubule cells viability; series mostly up to 91.7 µM;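 further: 0% = DMSO only and -100% = 100 µM tamoxifen; nearly all actives have a fitted effect of over 40% in size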
Method in brief: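 In this qHTS format, normal rat kidney-derived proximal tubule cells in complete culture medium receive compound titrations, then sit 40 hours at 37 °C before luciferase-based ATP quantitation; potency is reported as AC50 from concentration-response curves.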

[7] = Cellular Toxicity (caspase-3) MRC-5 (AID 659); conditions: MRC-5 cells, luminescence, normalized: DMSO 0%, 10 µM staurosporine 100%; series mostly up to 91.7 µM
Method in brief: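 MRC-5 human normal lung fibroblasts, 1500 cells/well, treated 16 h at 37 °C in complete medium. Caspase 3/7 measured by Caspase-Glo luminescence after 1 h at room temperature. Normalized to DMSO and 10 uM staurosporine; AC50 from Hill fit.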

[8] = Cellular Toxicity (caspase-3) N2a (AID 665); conditions: N2a cells, luminescence, normalized: DMSO 0%, 10 µM staurosporine 100%; series mostly up to 92.2 µM;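 further: compound exposure lasted 16 h at 37 °C before readout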
Method in brief: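 Mouse N2a neuroblastoma cells (1500/well) were treated with compounds for 16 h at 37 °C, then caspase-3/7 activity was read by Caspase-Glo luminescence after 1 h at room temperature. Data were normalized to DMSO and 10 uM staurosporine; AC50 from Hill fits.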

[9] = Cellular Toxicity (caspase-3) Renal Proximal Tubule (AID 667); conditions: renal proximal tubule cells; series mostly up to 91.7 µM;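 further: cells exposed to compound for 16 hours at 37 °C before detection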
Method in brief: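 Caspase-Glo 3/7 read-out, rat primary kidney proximal tubule cells. Compound exposure 16 h, 37 °C; detection after 1 h at RT. Activity scaled to DMSO and 10 uM staurosporine.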

[10] = MultiTox-Fluor Cytotoxicity Assay - LYMP1-002 - Live Cells (AID 955); conditions: LYMP1-002 lymphoblastoid live-cell protease fluorescence viability; series mostly up to 46.1 µM; further: on the % scale 0 is the no-effect control and ±100 the full control effect
Method in brief: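 Human lymphoblastoid LYMP1-002 cells, 2500/well in complete medium, rested 5 hr at 37 C, then exposed to compounds for 16 hr at 37 C. Live-cell protease cleavage of GF-AFC read by fluorescence (Ex/Em 405/510) after 60 min at room temperature; AC50 from Hill fits.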

[11] = MultiTox-Fluor Cytotoxicity Assay - LYMP1-003 - Live Cells (AID 962); conditions: LYMP1-003 lymphoblastoid cells, MultiTox-Fluor live-cell protease fluorescence; series mostly up to 92.2 µM;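 further: 0% = DMSO only and full loss = 92 µM tetraoctylammonium bromide; cytotoxic hits lower the live-cell protease signal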
Method in brief: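 LYMP1-003 human lymphoblastoid cells (2500/well) in complete medium were preincubated 5 hr at 37 C, then exposed to compounds for 16 hr at 37 C. Live-cell protease cleavage of GF-AFC read by fluorescence (Ex/Em 405/510); AC50 from Hill fits.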

[12] = Cell Viability - LYMP1-003 - Assay at 24 hr (AID 963); conditions: LYMP1-003 lymphoblastoid cell viability; series mostly up to 92.2 µM;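 further: plate controls were DMSO only for no effect and tetraoctylammonium bromide positive control for full effect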
Method in brief: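 Human lymphoblastoid LYMP1-003 cells (2500/well) were rested 5 hr at 37 C, then exposed to compounds in complete medium for 24 hr at 37 C. Cellular ATP was quantified by CellTiter-Glo luminescence, and AC50 values came from Hill fits of concentration-response data.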

[13] = Cell Viability - LYMP2-021 (AID 974); conditions: LYMP2-021 lymphoblastoid cells viability; series mostly up to 92.2 µM;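 further: compound exposure lasts 24 hours at 37 °C; on the % scale 0 is the no-effect control and ±100 the full control effect; nearly all actives have a fitted effect of over 55% in size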
Method in brief: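 Human lymphoblastoid cells (2500/well) were preincubated 5 hr at 37 C, then exposed to compounds for 24 hr at 37 C in complete medium. Intracellular ATP was read by CellTiter-Glo luminescence; AC50 came from Hill-equation fits of concentration-response data.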

[14] = Cell Viability - LYMP2-007 (AID 979); conditions: LYMP2-007 lymphoblastoid cell viability; series mostly up to 92.2 µM;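 further: cells exposed to compound for 24 h before reading; nearly all actives have a fitted effect of over 60% in size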; further: potency means the concentration at half of the fitted maximal effect
Method in brief: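 Human lymphoblastoid cells (2500/well) were plated in complete medium, incubated 5 hr at 37 C, then exposed to compounds for 24 hr at 37 C. Intracellular ATP was read by CellTiter-Glo luminescence after 30 min at room temperature; AC50 from Hill fits.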

[15] = Cell Viability - LYMP2-016 (AID 984); conditions: LYMP2-016 lymphoblastoid cell viability, qHTS; series mostly up to 92.2 µM; further: on the % scale 0 is the no-effect control and ±100 the full control effect; nearly all actives have a fitted effect of over 55% in size
Method in brief: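 Concentration-dependent ATP depletion measured in LYMP2-016 lymphoblastoid cells, 24 h, 37 C; luciferase-based luminescent detection; Hill-equation AC50.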

[16] = Cell Viability - LYMP2-018 (AID 985); conditions: LYMP2-018 lymphoblastoid cells, viability (qHTS); series mostly up to 92.2 µM;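 further: compound exposure lasted 24 hr at 37 °C; plate controls were DMSO only for no effect and tetraoctylammonium bromide at 92 µM for full effect; nearly all actives have a fitted effect of over 50% in size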
Method in brief: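 Human lymphoblastoid cells (2500/well) were pre-incubated 5 hr at 37 C, then exposed to compounds for 24 hr at 37 C in complete medium. Viability was read as intracellular ATP by CellTiter-Glo luminescence; AC50 values came from Hill-equation fits.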

[17] = Cell Viability - LYMP2-020 (AID 986); conditions: series mostly up to 92.2 µM;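 further: plate controls were DMSO only for no effect and tetraoctylammonium bromide at 92 µM for full effect; nearly all actives have a fitted effect of over 55% in size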
Method in brief: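 Human lymphoblastoid cells, 2500/well, were pre-incubated 5 hr at 37 C, then exposed to compounds for 24 hr at 37 C in complete medium. Intracellular ATP was read by CellTiter-Glo luminescence, and AC50 was derived by Hill fitting of concentration-response data.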

[18] = qHTS Assay for Identification of Small Molecule Inducers of Hypoxia Response (AID 2120; active means well fitted curve in the direction sought with a large enough effect in the signal ratio, with a control signal flat, not every such curve was filed as active; the % refers to the signal ratio; further: 0% is about no effect); conditions: hypoxia response reporter cells, beta-lactamase ratio readout; series mostly up to 104 µM
Method in brief: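 HRE-beta-lactamase reporter in CellSensor HRE-bla ME-180 cells, 2500 cells/well in Opti-MEM with 0.5% dialyzed FBS; compounds tested as titration series, 17 h at 37 degrees C. CCF4 substrate 2.5 h at room temperature; AC50 from 460/530 nm ratio.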

[19] = qHTS assay for small molecule agonists of the antioxidant response element (ARE) signaling pathway measured by Nrf2-dependant transcriptional activity - cell viability counter screen (AID 720653; active means well fitted curve in the direction sought with a large enough effect in the repeat runs; an effect the other way counts as inactive or inconclusive; further: on the % scale 0 is the no-effect control and ±100 the full control effect); conditions: ARE-bla HepG2 viability, CellTiter-Glo ATP luminescence, 16 h; hits give low values
Method in brief: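 ARE-bla HepG2 cells treated with compounds for 16 h at 37C; this counter screen measures viability as intracellular ATP by CellTiter-Glo luminescence after 30 min at room temperature.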

[20] = qHTS assay for cell viability of HEK293 cells (AID 743288); conditions: ATP luminescence (CellTiter-Glo), 18 h, hits give low values; further: on the % scale 0 is the no-effect control and ±100 the full control effect; nearly all actives have a fitted effect of over 50% in size
Method in brief: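 Luminescent ATP quantitation served as the viability read-out. Cells (parental HEK293, 2,000/well) received compounds after at least 5 h at 37 C and were exposed for 18 h before a 30 min room-temperature reagent step.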

C=CCc1cc(OC)c2c(c1)OCO2
inactive: Potency [1] > 92 µM | Potency [2] > 92 µM | Potency [3] > 92 µM | Potency [4] > 92 µM | Potency [5] > 92 µM | outcome [6] | outcome [7] | outcome [8] | outcome [9] | outcome [10] | outcome [11] | outcome [12] | Potency [13] | Potency [14] | Potency [15] | Potency [16] | Potency [17] | Potency [18] | max response [19] -2.49% | max response [20] -6.53%

CCC#N
inactive: Potency [1] > 92 µM | Potency [2] > 92 µM | Potency [3] > 92 µM | Potency [4] > 92 µM | Potency [5] > 92 µM | outcome [6] | outcome [7] | outcome [8] | outcome [9] | outcome [10] | outcome [11] | outcome [12] | Potency [13] | Potency [14] | Potency [15] | Potency [16] | Potency [17] | Potency [18] | max response [19] 13.6% | max response [20] -7.94%

O=C(O)C(Cl)(Cl)Br
inactive: Potency [1] > 92 µM | Potency [2] > 92 µM | Potency [3] > 92 µM | Potency [4] > 92 µM | Potency [5] > 92 µM | outcome [6] | outcome [7] | outcome [8] | outcome [9] | outcome [10] | outcome [11] | outcome [12] | Potency [13] | Potency [14] | Potency [15] | Potency [16] | Potency [17] | Potency [18] | max response [19] -4.89% | max response [20] 5.15%

CC(C)(C)c1ccccc1O
inactive: Potency [1] > 92 µM | Potency [2] > 92 µM | Potency [3] > 92 µM | Potency [4] > 92 µM | Potency [5] > 92 µM | outcome [6] | outcome [7] | outcome [8] | outcome [9] | outcome [10] | outcome [11] | outcome [12] | Potency [13] | Potency [14] | Potency [15] | Potency [16] | Potency [17] | Potency [18] | max response [19] -8.15% and -10.7% | max response [20] -7.55% and -11.9%

Oc1cccc(Cl)c1
inactive: Potency [1] > 92 µM | Potency [2] > 92 µM | Potency [3] > 92 µM | Potency [4] > 92 µM | Potency [5] > 92 µM | outcome [6] | outcome [7] | outcome [8] | outcome [9] | outcome [10] | outcome [11] | outcome [12] | Potency [13] | Potency [14] | Potency [15] | Potency [16] | Potency [17] | Potency [18] | max response [19] -6.82% | max response [20] 0.616%

CN(C)c1ccccc1
inactive: Potency [1] > 92 µM | Potency [2] > 92 µM | Potency [3] > 92 µM | Potency [4] > 92 µM | Potency [5] > 92 µM | outcome [6] | outcome [7] | outcome [8] | outcome [9] | outcome [10] | outcome [11] | outcome [12] | Potency [13] | Potency [14] | Potency [15] | Potency [16] | Potency [17] | Potency [18] | max response [19] 12.1% | max response [20] 0.461%

Nc1cccc2ccccc12
inactive: Potency [1] > 92 µM | Potency [3] > 92 µM | Potency [4] > 92 µM | Potency [5] > 92 µM | outcome [6] | outcome [7] | outcome [8] | outcome [9] | outcome [10] | outcome [11] | outcome [12] | Potency [15] | Potency [16] | Potency [17] | Potency [18] | max response [19] -19.6% | max response [20] -0.157%
active: Potency [2] 33 µM | Potency [14] 39.8 µM

C=CC(=O)OCCN(C)C
inactive: Potency [1] > 92 µM | Potency [2] > 92 µM | Potency [3] > 92 µM | Potency [4] > 92 µM | Potency [5] > 92 µM | outcome [6] | outcome [7] | outcome [8] | outcome [9] | outcome [10] | outcome [11] | outcome [12] | Potency [13] | Potency [14] | Potency [15] | Potency [16] | Potency [17] | Potency [18] | max response [19] 5.35% | max response [20] -6.86%

ClCCOCCCl
inactive: Potency [1] > 92 µM | Potency [2] > 92 µM | Potency [3] > 92 µM | Potency [4] > 92 µM | Potency [5] > 92 µM | outcome [6] | outcome [7] | outcome [8] | outcome [9] | outcome [10] | outcome [11] | outcome [12] | Potency [13] | Potency [14] | Potency [15] | Potency [16] | Potency [17] | Potency [18] | max response [19] -1.62% | max response [20] -0.0116%

COC(=O)Nc1cccc(OC(=O)Nc2cccc(C)c2)c1
inactive: Potency [1] > 92 µM | Potency [2] > 92 µM | Potency [3] > 92 µM | Potency [4] > 92 µM | Potency [5] > 92 µM | outcome [6] | outcome [7] | outcome [8] | outcome [9] | outcome [10] | outcome [11] | outcome [12] | Potency [13] | Potency [14] | Potency [15] | Potency [16] | Potency [17] | Potency [18] | max response [19] -11.1% | max response [20] -7.47%

Nc1ncc([N+](=O)[O-])s1
inactive: Potency [1] > 92 µM | Potency [2] > 92 µM | Potency [3] > 92 µM | Potency [4] > 92 µM | Potency [5] > 92 µM | outcome [6] | outcome [7] | outcome [8] | outcome [9] | outcome [10] | outcome [11] | outcome [12] | Potency [13] | Potency [14] | Potency [15] | Potency [16] | Potency [17] | Potency [18] | max response [19] 0.285% | max response [20] -7.17%

CC(C)(Cl)Cl
inactive: Potency [1] > 92 µM | Potency [2] > 92 µM | Potency [3] > 92 µM | Potency [4] > 92 µM | Potency [5] > 92 µM | outcome [6] | outcome [7] | outcome [8] | outcome [9] | outcome [10] | outcome [11] | outcome [12] | Potency [13] | Potency [14] | Potency [15] | Potency [16] | Potency [17] | Potency [18] | max response [19] -1.91% | max response [20] 1.9%
